Test in all cases: NCI-60 one-dose screen, 48 h (100 = growth as untreated, 0 = no growth, -100 = all killed)
Details in all cases: 10 µM unless noted

Assay [1] relates to NCI-H23 lung.
For assay [2], the system named is NCI-H226 lung.
Assay [3] deals with NCI-H322M lung.
Assay [4] deals with HOP-62 NSCLC.
The subject of assay [5] is NCI-H460 lung.
Assay [6] concerns HOP-92 NSCLC.
In assay [7] the test system is NCI-H522 lung.
Assay [8] deals with A549/ATCC NSCLC.
The subject of assay [9] is 786-0 renal.
The subject of assay [10] is COLO 205 colon.
The test system of assay [11] is DU-145 prostate.
Assay [12] concerns K-562 leukemia.
The test system of assay [13] is MALME-3M melanoma.
Assay [14] relates to MDA-MB-231 breast.
For assay [15], the system named is RXF 393 renal.
For assay [16], the system named is SF-268 CNS.
In assay [17] the test system is SF-295 CNS.
The subject of assay [18] is SF-539 CNS.
For assay [19], the system named is UACC-257 melanoma.
For assay [20], the system named is M14 melanoma.

SMILES strings stand for the structures. Compounds without any hit were thinned out: in the full panel of roughly 83,000, 20% have a hit.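 Percent growth is the endpoint: 0 to 100 indicates growth inhibition (40 means 60% inhibition), 0 means no net growth, and negative values indicate cell death.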 Unmarked numbers belong to inactive results. Activity calls are given as the source filed them. The calls were made as follows: active = growth percent below 10; inactive = the rest.

Consider `CC(=O)Nc1ccc2c(c1)Cc1cc(F)ccc1-2`, for which the growth was 90.8% in [1]; 99.2% in assay [2]; 86.9% in assay [3]; 84.8% in [4]; 106% in [5]; 93.4% in assay [6]. In addition, the growth is 73.7% in assay [7]; 92.5% in assay [8]; 98% in assay [9]; 124% in assay [10]; 96.4% in [11]; 91.4% in [12]. For the same molecule, the growth in assay [13] is 104%; in assay [14], 101%; in assay [15] it was 117%; in assay [16], 80.7%; in assay [17], 101%; in [18] it was 97%. In addition, the growth in assay [19] was 99.7%; in [20] it was 110%.

For the molecule `O=C(Nc1ccc(N=Cc2ccccc2O)cc1)NC1C=c2ccccc2=CC1` (stereo not given), the growth was 100% in [1]; 87.8% in assay [2]; 98.6% in assay [3]; 101% in [4]; 108% in [5]; 109% in [6]. Further, the growth is 93.3% in assay [7]; 87.9% in [8]; 98.2% in [9]; 117% in [10]; 102% in assay [11]; 87% in assay [12]. Moreover, the growth in [13] is 99.1%; in [14], 92%; in assay [15], 108%; in assay [16] it was 91.9%; in [17], 102%; in [18], 100%. The growth in assay [19] is 91.6%; in assay [20] it was 110%.

For `C=C(C)[C@@H]1CC[C@]2(C(=O)n3ccnc3)CC[C@]3(C)[C@H](CC[C@@H]4[C@@]5(C)CCCNC(C)(C)[C@@H]5CC[C@]43C)[C@@H]12`, the growth in assay [1] is 38.8%; in assay [2], 64.5%; in assay [3] it was 66.9%; in [4] it was 66.3%; in assay [5] it was -71.8% (active); in assay [6] it was 51.5%. For the same molecule, the growth in [7] was 50.7%; in assay [8], 23%; in [9], 29.9%; in [10], -69.8% (active); in assay [11] it was 37%; in assay [12], -38.4% (active). Besides, the growth is -74.4% (active) in assay [13]; 20.5% in assay [14]; 10.8% in [15]; 59.4% in [16]; -54.7% (active) in assay [17]; 24.6% in assay [18]. The growth in assay [19] was 5.14% (active); in assay [20], -78.6% (active).

`Nc1ccccc1NS(=O)(=O)c1ccc(Cl)cc1`: the growth in [1] was 94.5%; in [2] it was 103%; in assay [3], 81.9%; in assay [4], 106%; in [5], 104%; in [6], 78.8%. The growth is 85.2% in [7]; 107% in assay [8]; 98% in assay [9]; 104% in assay [10]; 94.2% in assay [11]; 95.9% in [12]. Further, the growth in assay [13] was 87.5%; in [14], 98.2%; in [15], 115%; in assay [16], 93.5%; in [17], 101%; in assay [18] it was 95.6%. In addition, the growth in assay [19] is 98.4%; in assay [20], 97.1%.

For the molecule `COc1ccccc1-c1ccc2nc(NC(=O)Nc3cc(C(F)(F)F)cc(C(F)(F)F)c3)sc2c1`, the growth is 6.38% (active) in assay [1]; 16.9% in assay [2]; 15.3% in assay [3]; -1.58% (active) in [4]; -4.9% (active) in [5]; -8.46% (active) in assay [6]. The growth in assay [7] is -2.89% (active); in assay [8], 12.7%; in assay [9] it was 8.85% (active); in assay [10], -84.8% (active); in [11], 19.5%; in assay [12], 5.97% (active). Besides, the growth in assay [13] is -13% (active); in [14], -64.2% (active); in assay [15], -6.71% (active); in assay [16] it was 16.8%; in [17], -0.289% (active); in assay [18], 5.2% (active). Moreover, the values for the growth in assay [19] and in assay [20] were -5.57% (active) and 16%, respectively.

As for `COc1cc(C(=O)N2CCN(c3ccccc3OC)CC2)c(NC(=O)c2cnccn2)cc1OCc1ccccc1`, the growth was 77.9% in assay [1]; 88.3% in assay [2]; 69.4% in assay [3]; 84.9% in assay [4]; 121% in assay [5]; 10.7% in [6]. Moreover, the growth in assay [7] was 73.7%; in assay [8] it was 91.8%; in [9], 87.3%; in [10], 99.4%; in assay [11] it was 104%; in assay [12], 10.8%. For the same molecule, the growth is 115% in [13]; 73.1% in assay [14]; 113% in assay [15]; 114% in assay [16]; 97.5% in [17]; 88.9% in assay [18]. Also, the growth is 78% in assay [19] and 98.4% in assay [20].

For `CN(C)CSc1nc2ccccc2s1`, the growth was 92.9% in [1]; 95.1% in [2]; 94.8% in [3]; 88% in [4]; 109% in assay [5]; 78.7% in [6]. Moreover, the growth was 91.5% in assay [7]; 101% in assay [8]; 95.4% in [9]; 91.6% in assay [10]; 105% in assay [11]; 119% in assay [12]. The growth in assay [13] is 86.7%; in assay [14] it was 91.7%; in assay [15] it was 106%; in assay [16] it was 101%; in assay [17] it was 92.8%; in [18], 94.2%. Further, the growth in assay [19] was 113%; in [20] it was 88.8%.

The values are drawn from PubChem BioAssay (NCI).
